Bioassay records from PubChem.
In the library only some 1% were active in any assay of this set; here they are far more common.
FEN1 inh: qHTS Assay for the Inhibitors of Human Flap endonuclease 1 (FEN1); hit rate 0.35% among 390,000; Potency, µM (highest dose often 114 µM), without a hit: top-dose activity change, negative = inhibition, most hits filed as inhibitors; P39748; Recombinant FEN1 flap cleavage, fluorescence, 15 min; AID 588795, 2011; also: nearly all actives have a fitted effect of over 65% in size
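Potency values derive from four-parameter Hill fits of normalized qHTS data. The reaction used 10 nM FEN1 preincubated 15 min at room temperature with compound, then 50 nM DNA substrate, read at 0 and 15 min.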
WRN helicase inh: qHTS for Inhibitors of WRN Helicase; Bifunctional 3'-5' exonuclease/ATP-dependent helicase WRN (Homo sapiens), Q14191; WRN helicase unwinding, fluorescent forked duplex, kinetic; Potency, µM (top dose mostly 114 µM), inactives show at the top dose activity change, negative = inhibition, most hits filed as inhibitors; hit rate 0.46% among 360,000; AID 651768, 2012; also: nearly all actives have a fitted effect of over 55% in size
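Enzyme (20 nM final) and test compound sit together 15 min at room temperature before substrate addition. Substrate is a single-forked duplex oligonucleotide (100 nM) labelled with fluorophore and quencher, with 2 mM ATP; helicase unwinding raises red fluorescence, read kinetically.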
APE1 inh: qHTS Assay for Inhibitors of the Human Apurinic/apyrimidinic Endonuclease 1 (APE1); DNA repair nuclease/redox regulator APEX1 (Homo sapiens), P27695; recombinant APE1, TAMRA/BHQ-2 abasic DNA cleavage fluorescence; Potency, µM (titrated, usually from 65.8 µM), for the others: at the highest dose activity change, negative = inhibition, actives largely listed as inhibitors; hit rate 0.35% among 350,000; AID 2517, 2012;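 also: plate controls were vehicle for no effect and reference inhibitor for full effect; nearly all actives have a fitted effect of over 55% in size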
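Incision of a quenched TAMRA/BHQ-2 THF abasic-site duplex (50 nM) by 0.75 nM APE1, after 15 min compound preincubation, measured as fluorescence increase over three 60 s reads. Values normalized to buffer, DMSO and NSC13755 control wells.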
RECQ1 inh: qHTS Assay for Inhibitors of RecQ-Like Dna Helicase 1 (RECQ1) | ATP-dependent DNA helicase Q1 (Homo sapiens), P46063 | RECQ1 DNA unwinding, red fluorescence kinetic read | Potency, µM (top dose mostly 57.3 µM), inactives show at the top dose activity, negative = inhibition, usual class: inhibitors | hit rate 0.54% among 240,000;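 also: plate controls were vehicle for no effect and no enzyme for full effect; nearly all actives have a fitted effect of over 30% in size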
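50 nM RECQ1T1 preincubated 15 min with compound in Tris pH 8.0 buffer with MgCl2, DTT, Tween-20 and 2.5 ug/ml poly(dI-dC); started with 200 nM TAMRA/BHQ-2 forked duplex and 2 mM ATP. Unwinding read as fluorescence (525/598 nm), two reads 2 h apart.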
BLM inh: qHTS Assay for Inhibitors of Bloom's syndrome helicase (BLM); RecQ-like DNA helicase BLM (Homo sapiens), P54132; recombinant BLM DNA unwinding, fluorescence dequenching; Potency, µM (highest dose often 56.1 µM), inactives show top-dose activity change, negative = inhibition, most hits filed as inhibitors; hit rate 0.2% among 350,000; AID 2528, 2010;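 also: plate controls were vehicle for no effect and no enzyme for full effect; nearly all actives have a fitted effect of over 35% in size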
Target sequence (P54132 whole entry, looked up): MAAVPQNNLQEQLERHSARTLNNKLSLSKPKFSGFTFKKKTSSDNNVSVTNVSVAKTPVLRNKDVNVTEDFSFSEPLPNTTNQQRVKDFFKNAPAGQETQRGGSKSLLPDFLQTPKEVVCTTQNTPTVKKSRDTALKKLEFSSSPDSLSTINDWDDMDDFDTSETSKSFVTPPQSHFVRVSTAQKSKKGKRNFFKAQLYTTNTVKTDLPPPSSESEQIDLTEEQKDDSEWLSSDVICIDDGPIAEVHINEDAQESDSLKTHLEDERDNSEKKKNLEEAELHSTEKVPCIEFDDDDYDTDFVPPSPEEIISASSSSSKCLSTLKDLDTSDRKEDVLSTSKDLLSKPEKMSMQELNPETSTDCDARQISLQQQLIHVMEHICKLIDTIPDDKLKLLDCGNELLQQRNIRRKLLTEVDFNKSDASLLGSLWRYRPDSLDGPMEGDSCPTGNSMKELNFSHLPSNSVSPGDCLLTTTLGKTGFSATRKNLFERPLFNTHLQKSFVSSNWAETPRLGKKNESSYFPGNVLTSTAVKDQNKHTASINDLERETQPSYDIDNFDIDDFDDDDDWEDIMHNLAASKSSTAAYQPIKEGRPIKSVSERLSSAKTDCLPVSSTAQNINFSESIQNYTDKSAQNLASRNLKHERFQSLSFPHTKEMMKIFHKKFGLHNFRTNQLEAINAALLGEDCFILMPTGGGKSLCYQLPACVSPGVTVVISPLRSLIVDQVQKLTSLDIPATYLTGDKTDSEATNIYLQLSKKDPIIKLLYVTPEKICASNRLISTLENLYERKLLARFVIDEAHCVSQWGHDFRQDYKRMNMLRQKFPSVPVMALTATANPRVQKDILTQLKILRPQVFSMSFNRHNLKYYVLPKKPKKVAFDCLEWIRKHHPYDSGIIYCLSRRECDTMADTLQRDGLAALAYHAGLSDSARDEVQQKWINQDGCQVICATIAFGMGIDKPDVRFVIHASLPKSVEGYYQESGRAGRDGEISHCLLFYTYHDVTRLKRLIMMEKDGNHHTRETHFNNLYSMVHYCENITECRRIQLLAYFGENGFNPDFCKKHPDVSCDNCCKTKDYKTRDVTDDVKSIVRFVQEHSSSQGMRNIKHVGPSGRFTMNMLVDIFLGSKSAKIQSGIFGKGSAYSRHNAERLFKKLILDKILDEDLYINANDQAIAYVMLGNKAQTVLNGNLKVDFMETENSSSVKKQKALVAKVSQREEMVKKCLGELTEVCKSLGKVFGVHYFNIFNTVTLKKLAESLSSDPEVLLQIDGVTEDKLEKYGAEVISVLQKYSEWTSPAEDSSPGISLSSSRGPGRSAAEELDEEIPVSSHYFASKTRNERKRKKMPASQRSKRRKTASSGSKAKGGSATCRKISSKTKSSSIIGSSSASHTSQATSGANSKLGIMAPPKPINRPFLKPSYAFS
L3MBTL1 inh: qHTS Assay for the Inhibitors of L3MBTL1. Potency, µM (doses to about 57.1 µM), for the others: at the highest dose activity, negative = inhibition, most hits filed as inhibitors. hit rate 0.66% among 230,000. AlphaScreen L3MBTL1–H3K9me1 peptide binding. Lethal(3)malignant brain tumor-like protein 1 (Homo sapiens), Q9Y468; also: nearly all actives have a fitted effect of over 60% in size
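L3MBTL1 (50 nM) pre-complexed 30 min with biotinylated H3(1-15)K9me1 peptide (75 nM), then compounds added for 30 min at room temperature; AlphaScreen streptavidin donor/nickel chelate acceptor beads (10 ug/mL final) read after 30 min dark incubation.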
Numbers without * were called inactive; i = inactive; ? = inconclusive; · = no result shown; [ ] = dose if it differs, or a comment. Calls follow the shape of the dose curve; as a rule, active = well fitted curve in the direction sought with a large enough effect; inconclusive = small, poorly fitted or top-dose-only effect, or another doubt; inactive = no such curve, though single readings can be large; an effect the other way counts as inactive or inconclusive. Unless noted, % is scaled to controls: 0 for no effect and ±100 for the full control effect; potency is read from the fitted curve at half-maximal effect.

SMILES	FEN1 inh	WRN helicase inh	APE1 inh	RECQ1 inh	BLM inh	L3MBTL1 inh
O=C(/C(=N/N=C/c1ccc(O)c(O)c1O)c1ccccc1)c1ccccc1	?	-31%	5%	3%	?	20µM*
O=C(O)c1cccc(-c2ccc(/C=N/Nc3ccc([N+](=O)[O-])cc3)o2)c1	-30%	?	-5%	-1%	-18%	·
Cc1cc(C)c2nccc(C)c2c1	-18%	·	·	·	·	·
C=C(CCC12O[C@H](C(=O)O)[C@@](O)(C(=O)O)[C@](C(=O)O)(O1)[C@H](OC(=O)/C=C/[C@@H](C)C[C@@H](C)CC)[C@H]2O)[C@@H](OC(C)=O)[C@H](C)Cc1ccccc1	·	·	-6%	i	22µM*	·
COC(=O)CCCC[C@H]1SC[C@H]2NC(=O)N[C@]21O	·	·	-4%	-4%	-2%	2.2µM*
Cc1ccc2c(=O)cc(CSc3ncn[nH]3)[nH]c2c1C	4%	·	·	·	3%	·
C/C(=N\Nc1nc2ccccc2[nH]1)c1ccc(N2CCOCC2)cc1	0%	-7%	2%	-12%	-12%	-19%
COc1ccc(NCc2cc3cc4c(cc3n(CC(=O)Nc3ccc(C)cc3)c2=O)OCO4)cc1	4%	·	·	·	-3%	·
COC(=O)c1ccc2c(c1)SC1=C(CCCC1=O)N2	-9%	79µM*	-1%	-29%	-4%	-4%[11.4 µM]
COc1ccc(C(=O)N2CCCC(C)(C(=O)NS(=O)(=O)C3CC3)C2)cc1 (stereo not given)	·	-2%	·	·	·	·
CN(C)c1ccc(C=c2c3ccccc3n3c2cc(-c2ccc(Cl)cc2)[n+]3C)cc1	22µM*	28µM*	·	·	·	·
CN1CCN(c2cc(-c3cc(O)c4ncccc4c3)ccn2)CC1	?	·	27%	·	·	28µM*
Cc1cc2c(n1-c1ccc(C(=O)O)cc1)CCCCC2	·	·	6µM*	·	-1%	·
COC(=O)/C=C1\OCc2ccc(C)cc21	·	-3%	·	·	·	·
Cc1cccc(C)c1-n1c(SCC(=O)NCCCCCC(=O)O)nnc1-c1cccc([S+](=O)([O-])N2CCCC2)c1	·	·	37%	·	·	·
Cc1nc(NC2=NCN(CCCN3CCOCC3)CN2)nc2c(C)cccc12	40µM*	86%	6%	14%	134%	-4%[11.4 µM]
Cc1ccc(C)c(S(=O)(=O)Nc2ccc3oc(C)c(C(=O)O)c3c2)c1	?	56µM*	13µM*	·	-5%	·
CCOC(=O)c1cc(-c2ccco2)nn1-c1ccc(C)cc1	-7%	-8%	-2%	-8%	-8%	-25%
OCCCNC(=S)Nc1ccc2nccnc2c1	40µM*	7%	1%	-6%	1%	8%
CN(/N=C/c1ccc(N(C)C)cc1)C1=NS(=O)(=O)c2ccccc21	-2%	72%	24µM*	·	35%	·
Cc1ccc(CNc2ccc(O)cc2)cc1	?	?	-9%	-11%	25µM*	25µM*
O=C(COc1ccc(/C=N/NC(=O)c2ccncc2)cc1)Nc1ccc([N+](=O)[O-])cc1	-14%	9%[57.1 µM]	18%[12.4 µM]	·	-1%	·
O=C(Nc1cccc([N+](=O)[O-])c1)c1cc2ccccc2cc1O	5%	-22%	28µM*	-22%	-27%	?
O=C(O)c1cn(-c2ccc(F)cc2)c2cc(N3CCNCC3)c(F)cc2c1=O	45µM*	-18%	-5%	-2%	30%	·
O=C1c2cccc3c([N+](=O)[O-])ccc(c23)C(=O)N1O	3.2µM*	-26%	-44%	·	-16%	·
SMILES	FEN1 inh	WRN helicase inh	APE1 inh	RECQ1 inh	BLM inh	L3MBTL1 inh
O=C(CCN1C(=O)/C(=C/c2ccco2)SC1=S)Nc1ccc(O)cc1C(=O)O	35µM*	32µM*	-5%	·	29%	·
N#C/C(=C\c1ccc(-c2ccccc2C(=O)O)o1)c1nc2ccccc2[nH]1	?	56µM*	5%	·	-12%	·
COc1ccc(CN(C)C(=O)Cn2ccc(N)nc2=O)cc1OC	7%	8%	21%	·	·	4%
O=C(O)c1ccc(COc2ccc3ccccc3c2/C=C2/NC(=O)N(Cc3ccc(F)cc3)C2=O)cc1	?	79µM*	-2%	i	?	?
O=S(=O)(Nc1c(O)ccc2ccccc12)c1cccc2ccccc12	?	22µM*	·	·	·	·
CCOc1ccc(C(=O)Nc2cccc(NC(=O)c3ccco3)c2)cc1Cl	89µM*	·	·	·	-1%	·
CSC12CCCN(CCC(C(C)(C)C)C1)C2=O (stereo not given)	·	-3%	·	·	·	·
CN(C)S(=O)(=O)c1cccc(-c2nn(-c3ccccc3)cc2/C=C2\SC(=S)NC2=O)c1	?	50µM*	-5%	-7%	-28%	-16%
O=[N+]([O-])c1ccc2nc(-c3ccc(Cl)cc3)[nH]c2c1	?	-16%	0%	-10%	-15%	0%
Cc1ccc(C(=O)N/N=C/c2cn(Cc3ccccc3)c3ccccc23)cn1	-4%	-11%	13%	-8%	-8%	?
Cc1cc(C(=O)CSc2nnc(-c3ccncc3)n2-c2ccccc2)c(C)n1C	1%	?	-5%	?	-13%	-24%
Cc1ccccc1OCC(=O)Nc1ccc(-c2nc3cc(Cl)cc(Cl)c3o2)cc1	4%	·	·	·	-6%	·
CCCC(=O)OCCNc1cc(Sc2nc3ccccc3[nH]2)c2nonc2c1[N+](=O)[O-]	?	40µM*	9%	-23%	-12%	0%
Cc1ccnc2c1ccc1ccccc12	-2%	1%	6%	·	-9%	·
COc1ccc(-n2sc3c(c2=S)-c2cc(OC)ccc2NC3(C)C)cc1	-16%	-5%	-4%	-11%	-7%	32µM*
COc1ccc(C(=O)Nc2cccnc2Cl)cc1OC	-5%	-4%	7%	·	-2%	2%
Cc1ccc(C)c(N(C)S(=O)(=O)c2ccc3[nH]cc(C(=O)NC4CCCC4)c(=O)c3c2)c1	-17%	·	·	·	-12%	·
